{"source": "the supplement of paper PMC8728848", "test_in_all_cases": "glycan array binding signal (z-score within array); higher = stronger binding", "conditions_in_all_cases": "glycan notation: IUPAC condensed, linker removed", "key": {"Gal3S4S(b1-4)GlcNAc": {"target": "Gal3S4S(b1-4)GlcNAc", "method_in_brief": "(§1)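 Glycan array data came from 3228 arrays in the Consortium for Functional Glycomics database, and only arrays with an available protein sequence were kept. Glycan names were put into IUPAC-condensed notation, and columns mapping to the same glycan were averaged. The binding signal is a within-array Z-score, averaged across arrays of one protein sequence run at different concentrations or buffers and across linkers. A negative Z-score can be read as non-binding.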"}, "GalNAc4S6S(b1-4)GlcNAc": {"target": "GalNAc4S6S(b1-4)GlcNAc", "method_in_brief": "as §1"}, "[1]": {"target": "GlcNAc(b1-2)Man(a1-3)[GlcNAc(b1-4)][GlcNAc(b1-2)Man(a1-6)]Man(b1-4)GlcNAc(b1-4)GlcNAc", "method_in_brief": "as §1"}, "[2]": {"target": "GlcNAc(b1-2)[GlcNAc(b1-6)]Man(a1-6)[GlcNAc(b1-2)Man(a1-3)][GlcNAc(b1-4)]Man(b1-4)GlcNAc(b1-4)GlcNAc", "method_in_brief": "as §1"}, "[3]": {"target": "GlcNAc(b1-3)Gal(b1-4)GlcNAc", "method_in_brief": "as §1"}, "[4]": {"target": "GlcNAc(b1-3)Gal(b1-4)GlcNAc(b1-3)Gal(b1-4)GlcNAc(b1-2)[GlcNAc(b1-3)Gal(b1-4)GlcNAc(b1-3)Gal(b1-4)GlcNAc(b1-6)]Man(a1-6)[GlcNAc(b1-3)Gal(b1-4)GlcNAc(b1-3)Gal(b1-4)GlcNAc(b1-2)Man(a1-3)]Man(b1-4)GlcNAc(b1-4)[Fuc(a1-6)]GlcNAc", "method_in_brief": "as §1"}, "[5]": {"target": "GlcNAc(b1-3)[GlcNAc(b1-6)]Gal(b1-4)GlcNAc", "method_in_brief": "as §1"}, "[6]": {"target": "GlcNAc(b1-4)GlcNAc(b1-4)GlcNAc(b1-4)GlcNAc(b1-4)GlcNAc", "method_in_brief": "as §1"}, "Kdn(a2-3)Gal(b1-3)GalNAc": {"target": "Kdn(a2-3)Gal(b1-3)GalNAc", "method_in_brief": "as §1"}, "[7]": {"target": "Man(a1-3)[Man(a1-6)]Man(b1-4)GlcNAc(b1-4)GlcNAc", "method_in_brief": "as §1"}, "Man(a1-6)Man": {"target": "Man(a1-6)Man", "method_in_brief": "as §1"}, "[8]": {"target": "Neu5Ac(a2-3)Gal(b1-3)GalNAc(b1-4)[Neu5Ac(a2-3)]Gal(b1-4)Glc", "method_in_brief": "as §1"}, "[9]": {"target": "Neu5Ac(a2-3)Gal(b1-3)[Fuc(a1-4)]GlcNAc(b1-3)Gal(b1-3)[Fuc(a1-4)]GlcNAc", "method_in_brief": "as §1"}, "[10]": {"target": "Neu5Ac(a2-3)Gal(b1-4)GlcNAc(b1-3)Gal", "method_in_brief": "as §1"}, "[11]": {"target": "Neu5Ac(a2-3)Gal(b1-4)GlcNAc(b1-3)Gal(b1-4)GlcNAc(b1-6)[Gal(b1-3)]GalNAc", "method_in_brief": "as §1"}, "[12]": {"target": "Neu5Ac(a2-3)Gal(b1-4)[Fuc(a1-3)]GlcNAc(b1-3)GalNAc", "method_in_brief": "as §1"}, "[13]": {"target": "Neu5Ac(a2-3)[GalNAc(b1-4)]Gal(b1-4)GlcNAc(b1-3)GalNAc", "method_in_brief": "as §1"}, "[14]": {"target": "Neu5Ac(a2-6)Gal(b1-4)GlcNAc(b1-2)[Neu5Ac(a2-6)Gal(b1-4)GlcNAc(b1-4)]Man(a1-3)[GlcNAc(b1-4)][Neu5Ac(a2-6)Gal(b1-4)GlcNAc(b1-4)Man(a1-6)]Man(b1-4)GlcNAc(b1-4)GlcNAc", "method_in_brief": "as §1"}, "[15]": {"target": "Neu5Ac(a2-8)Neu5Ac(a2-3)Gal(b1-3)GalNAc(b1-4)[Neu5Ac(a2-3)]Gal(b1-4)Glc", "method_in_brief": "as §1"}}, "note": "This is one part of a sample in which the strongest signals are shown more often than they occur.", "data": [{"binder": "Gal 12 (Homo sapiens), Q96DT0 (protein) MSQPSGGRAPGTRIYSWSCPTVMSPGEKLDPIPDSFILQPPVFHPVVPYVTTIFGGLHAGKMVMLQGVVPLDAHRFQVDFQCGCSLCPRPDIAFHFNPRFHTTKPHVICNTLHGGRWQREARWPHLALRRGSSFLILFLFGNEEVKVSVNGQHFLHFRYRLPLSHVDTLGIFGDILVEAVGFLNINPFVEGSREYPAGHPFLLMSPRLEVPCSHALPQGLSPGQVIIVRGLVLQEPKHFTVSLRDQAAHAPVTLRASFADRTLAWISRWGQKKLISAPFLFYPQRFFEVLLLFQEGGLKLALNGQGLGATSMNQQALEQLRELRISGSVQLYCVHS", "values": [{"measurement": "glycan array binding signal (z-score)", "setting": "Gal3S4S(b1-4)GlcNAc", "result": 0.103}, {"measurement": "glycan array binding signal (z-score)", "setting": "GalNAc4S6S(b1-4)GlcNAc", "result": -0.099}, {"measurement": "glycan array binding signal (z-score)", "setting": "[1]", "result": 0.085}, {"measurement": "glycan array binding signal (z-score)", "setting": "[2]", "result": -0.54}, {"measurement": "glycan array binding signal (z-score)", "setting": "[3]", "result": -0.475}, {"measurement": "glycan array binding signal (z-score)", "setting": "[4]", "result": 0.115}, {"measurement": "glycan array binding signal (z-score)", "setting": "[5]", "result": -0.57}, {"measurement": "glycan array binding signal (z-score)", "setting": "[6]", "result": -0.139}, {"measurement": "glycan array binding signal (z-score)", "setting": "Kdn(a2-3)Gal(b1-3)GalNAc", "result": 0.39}, {"measurement": "glycan array binding signal (z-score)", "setting": "[7]", "result": -0.172}, {"measurement": "glycan array binding signal (z-score)", "setting": "Man(a1-6)Man", "result": -0.442}, {"measurement": "glycan array binding signal (z-score)", "setting": "[8]", "result": 0.416}, {"measurement": "glycan array binding signal (z-score)", "setting": "[9]", "result": -0.082}, {"measurement": "glycan array binding signal (z-score)", "setting": "[10]", "result": -0.004}, {"measurement": "glycan array binding signal (z-score)", "setting": "[11]", "result": -0.81}, {"measurement": "glycan array binding signal (z-score)", "setting": "[12]", "result": 2.37}, {"measurement": "glycan array binding signal (z-score)", "setting": "[13]", "result": -0.063}, {"measurement": "glycan array binding signal (z-score)", "setting": "[14]", "result": 0.922}, {"measurement": "glycan array binding signal (z-score)", "setting": "[15]", "result": -0.299}]}]}
